We go through 29 molecules from the supplement of paper PMC12632987.

Over roughly 1,800 sequences, “median log2 fold change of GCK-ALFA target abundance (FLAG IP / Myc IP barcode read proportion)” has its median near 0.14; the lowest 2% begin near -0.84. Only a selection was taken, and the lowest values are over-represented in it overall.

To fix the notation:
T1: TRAF2, Q12933
T1 chain: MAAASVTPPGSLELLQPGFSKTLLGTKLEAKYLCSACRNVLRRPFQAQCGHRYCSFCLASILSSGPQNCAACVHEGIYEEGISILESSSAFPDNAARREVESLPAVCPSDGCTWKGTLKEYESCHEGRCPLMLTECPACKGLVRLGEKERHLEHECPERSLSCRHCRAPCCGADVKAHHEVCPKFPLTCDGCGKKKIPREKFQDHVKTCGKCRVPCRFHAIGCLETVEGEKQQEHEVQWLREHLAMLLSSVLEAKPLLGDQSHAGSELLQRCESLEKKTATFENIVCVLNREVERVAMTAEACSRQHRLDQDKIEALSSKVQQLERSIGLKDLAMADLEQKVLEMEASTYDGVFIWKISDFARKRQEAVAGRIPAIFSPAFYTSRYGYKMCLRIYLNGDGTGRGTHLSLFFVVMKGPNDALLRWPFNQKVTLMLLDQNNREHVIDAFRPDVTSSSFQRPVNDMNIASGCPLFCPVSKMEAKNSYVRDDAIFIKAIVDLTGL

B1: traf2_out_13_95_1086 (protein)
chain: SKEVNEKIMEIADEMMEQILATLDALAKQVAGDPELAAAVAEARRLAETRGVNEAIHKLRELAKANPEHAELLNAAIAEIEAIKKEASKKISELLKEEEE
B2: traf2_out_6_3_2525 (protein)
chain: SSESLRKDARKVLENMGITTAEQLLTLVTAEVNAVKKVASRPDFDRADVAGLRSVLALTRAMVEVAYEELPSVTEADKAEALALIADAEALVEAKAKELE
B3: traf2_out_3_89_2280 (protein)
chain: SMEEEEKIKEARENIETWIRGLRKSTRRVAEEMRKEGASLETIKGLIDSSATALLEAFKISLKDKGFDEETIEELVEEAKEELEKIREELKEEAEKAYEE
B4: traf2_out_13_95_1104 (protein)
chain: SAETAEKIMKIADEMLDKVEKILEELLKIAKEKGKLEEEIKEALHLARYQSINEAIHKLKELAKKYPEFKEELEAAIKEIEALKKEAGRKVAEILKEEKK
B5: traf2_out_13_95_1106 (protein)
chain: SAETAEKIMEIADEMLDKVEELLEKLLEIAKKKGKLEEEIQEALHLARYRSINEAIHLLKELAKKYPEFKEELEETIEKIEELIREAGRKVAEILKEEKE
B6: traf2_out_13_95_1091 (protein)
chain: SKEVAEKINKIADEMLDKSLALLEKLLKIAEEKGKAVEEIKEAIDLAEYRSINEAIHKLEELAKKYPEFKEELEATIKEIRAIKREAGRKVAEILKEEKE
B7: traf2_out_20_38_2033 (protein)
chain: SEEEEEKRRLEEAIEVANEAYDKYSARVAAWKAAGKTVEEIAEEAKEEVRRLLTEAGLEEEAEILIEDIDRALSSPEAERLIVRILARAEALVYQKKVNE
B8: traf2_out_11_104_646 (protein)
chain: LTREQAREFNDFAMEANDKAKELLQEVADFLESRGHEEEAAKVRAELAHPGSGVSTFKNLLEELLPKLDEESRAVAEKAIKELEELQKKVSDKLNELEKK
B9: traf2_out_20_3_2054 (protein)
chain: EELLKELEEEEKKLRELIEEIEKLVDPETAEELREALERVEKARKEGLEEYLVALSELRRLLLRLAEEARAAGKEEVAALLEEAAEAAQRAMNIVMKIIE
B10: traf2_out_18_117_1796 (protein)
chain: SELEKLQEEFEKTLKEFEEELEEAQRVATKLIEKYPKQLPEEAMDAIVEFGEVKRRVQQLVQEAKAHPNDVEKQKKLVEELKKLLEEMKEIKKKLEEILK
B11: traf2_out_11_155_685 (protein)
chain: EEKQKINNELVDKISEIADKAKAEARAIAAATAAAHPEAAAALAATLEASAGFGLSSFLGRLAATFRALGLADAAAQVEALRAQAQKEMNAAVKEAEEKL
B12: traf2_out_11_169_804 (protein)
chain: EEAEKNREINDFALELNDEAVARLEEAALALAREAGLDPEEVRAIFEAHKGKSLSAVAAALIRHFRERGAEAAAEAVLALYEELKEEINKKMTEKIKELE
B13: traf2_out_18_3_1946 (protein)
chain: SEEERKKYSEKLDEVFDDTGAEILARARALVAEDPRFQPALDAIEAIAARGPRPATMANTLIDALRALGYEEEAAAVEEYYSEKAKEASELIKKYEEAIK
B14: traf2_out_17_178_1710 (protein)
chain: SKAEARATISAATDRMIDLAEAAAAELLAIAEAEGDLSPEELAELRRARRLGSARTTLALMRRAIPKLKSAERVQALLDRFEAEYAALAKEIAAALEKYE
B15: traf2_out_17_178_1731 (protein)
chain: SREEILKKISEKADELLDTNKEAMDELRKIAEKEGVLTPELREKLDAVHRNANLYALEEVFDEVIEKTKSKEEVEKLKEETSKKMRELNKEIQALVEELE
B16: traf2_out_6_156_2382 (protein)
chain: DIEKILEEAKKKIEELIKKLSKAPESKKIRYINEIAGTVYRALQKLRDLGASLEELKEFTEEIKKFVEEQLEKYGLDESTKNLILSSINAVGEVALREAA
B17: traf2_out_20_3_2262 (protein)
chain: DELRAKAEAALAEAEALLAELAPRLPAADAARLQELLDAAKAAFATDLRDALVYLSELRRLALALAEEARAAGDAALAAALEALADAVGRAANYVYKIIE
B18: traf2_out_20_38_2004 (protein)
chain: SEEEEEEKRLEKIIQAANDALDAWEARFAALKAEGKSVEEIAEIAKEEIRRLLTAAGLEEEAEELVAQVDLVLDSPDAERLIARILARAAALVTQKKLQE
B19: traf2_out_20_38_2006 (protein)
chain: SEEEEEEKRLQKIIDAANEELDRWEKEIEELRAEGKSVEEIAEIAKKRIREMLTAAGLEEEAEELIAQVDTVLDSPDAERAIARILARAAALVTQKKLQE
B20: traf2_out_11_131_660 (protein)
chain: MDAVATARSAAERVDALLALAETLSPEERHRLALHALDTIEAVAEYLTSHVSTMTKEEVKEAARILREARDRVLALDPRVAPEAAEVEEAIKKLLEAAEE
B21: traf2_out_12_161_940 (protein)
chain: SSEHFQELSDVANKAFDKAQEIVDRVAEVSPALRPTFLAVARSLTLPVEEARAILDAAIAAHEAELTPEQLAEVRALGDELLAIQKEAQEEIKKIQEKYR
B22: traf2_out_3_89_2294 (protein)
chain: SMEQEKKLEEMRKRMEAYLRGFERSARWVARQMVADGMSLDTIRGVLEAARTALLEVLRESAEEAGLSPEQIEELVEEARERLERIVEEVVEEARREREA
B23: traf2_out_16_171_1431 (protein)
chain: SAEEKEKALKEEIDKERDDIIERMETAVEVTPLISKETGLTVEQIAKGFRSTMDDRIEALKKKYEEAAKTASEEVKKYMKERLEEIEKAKEEALKKILEI
B24: traf2_out_13_95_1115 (protein)
chain: SKELAEKIMEISDKALDQANALLDALEAKIKASGKLAPEVAAALAAAKKSTISTAIHTLKELAKKYPEFKADFEATIAQLEQIRRDAGREVAKLIKEEKE
B25: traf2_out_16_104_1404 (protein)
chain: AEAKQAEFDAIIAELEAIADKLQKIANKLYKLYLKADPETKVKLSDALVKASEARRAALEAAERAREARETGGDLAEARAALAKAKEEAAKVEKEVKELE
B26: traf2_out_17_162_1515 (protein)
chain: SALEEELAKLEKELKKIEKELKELKEKLKDLDKMSKEELTDLLVEASEARRRALELAERLEELKPEIGEERAGKLIAEARKLAEELQKIANKIYKKLEEK
B27: traf2_out_14_149_1232 (protein)
chain: SAEQEKLRAAAEINAEIAAALDEVLALLDAGKVEEAKALLRATIAELRARGAAHGITVSGLFVLEEILALLDTDVEAAKAAAAAARARARNAAEAFREMA
B28: traf2_out_20_3_2202 (protein)
chain: EELEKKLEEELEKAEELLKKAKELADPETAKKLDELIKRLKESRELSYEDRLVELSEIRREVLLLAQQAKAEGNEELAKVLEEAAEAINRAKNLVYKIIE
B29: traf2_out_13_95_1184 (protein)
chain: SEETKKKINEIADDMLEKVEKILTELAEKVKDDPEVKKAVEEIKKTAVTKGIHTAIGELKELAKKYPEYKELINEAIEKIEEIRREAGKKVAEILKEEEE

The experiment deals with T1, TRAF2, Q12933. Briefly: median log2 fold change of GCK-ALFA target abundance (FLAG IP / Myc IP barcode read proportion) (log2 ratio); each designed protein is fused to an ALFA-tag nanobody in HEK293 cells to bring the named protein to FLAG-tagged glucokinase (GCK); Myc marks an untargeted standard; higher = target protein stabilised (more abundant). The following applies: target protein: 3xFLAG-MCP-GCK-ALFA reporter; HEK293 landing pad (RPLP). How it is done:
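LABEL-seq trans screen in HEK293 landing-pad cells. Each de novo designed 100-aa effector handle, binding the indicated effector (E3 ligase, DUB or autophagy protein), is fused to a constant NbALFA target handle and induced with 2 ug/mL doxycycline. A FLAG-MCP-GCK-ALFA target and a Myc-MCP standard reporter were transfected, and after 48 h circRNA barcodes were recovered by anti-FLAG and anti-Myc IP and sequenced. The value is the median across barcodes (at least 3 per design) of log2(FLAG/Myc read-proportion ratio), with the two transfection replicates pooled. Negative values mean degradation and positive values mean stabilisation of the target.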
On to B1, for which the “median log2 fold change” value was -0.0311. As for B2, the “median log2 fold change” value was -0.025. For the molecule B3, the “median log2 fold change” value was 0.0329. Regarding B4, the “median log2 fold change” value was -0.841. As for B5, the “median log2 fold change” value was -0.553. With B6, the “median log2 fold change” value is -0.417. Take B7: the “median log2 fold change” value is -0.971. Turning to B8, the “median log2 fold change” value was determined as 0.185. The figure for B9 is 0.588; for B10 it is 0.186. For the molecule B11, the “median log2 fold change” value amounted to 0.177. In the case of B12, the “median log2 fold change” value was 0.243. For the molecule B13, the “median log2 fold change” value is 0.267.

As for B14, the “median log2 fold change” value is -0.136.

Consider B15, for which the “median log2 fold change” value was 0.639.

Regarding B16, the “median log2 fold change” value is 0.0808. In the case of B17 it was 0.219.

On to B18, for which the “median log2 fold change” value was -1.04. With B19, the “median log2 fold change” value is -0.29. The figure for B20 is 0.0927; for B21 it is -1.56.

As to B22, the “median log2 fold change” value is -0.433. For B23, the “median log2 fold change” value amounted to 0.175.

Consider B24, for which the “median log2 fold change” value is -0.178. The figure for B25 is 0.341; for B26 it is 0.222. Turning to B27, the “median log2 fold change” value stood at 0.339. As for B28, the “median log2 fold change” value is -0.0195.

As to B29, the “median log2 fold change” value was -0.726.
